Sampled rows, rich in hits. Any-hit rate of the full collection: about 9.4%.
FLuc counter: qHTS profiling assay for firefly luciferase inhibitor/activator using purifed enzyme and Km concentrations of substrates (counterscreen for miR-21 project) | Luciferin 4-monooxygenase (Photinus pyralis), P08659 | purified FLuc, Km substrates, luminescence inhibition | Potency, µM (series often up to 57.5 µM), inactives show at the highest dose activity change, negative = inhibition, actives largely listed as inhibitors | 6.9% of 360,000 active;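 also: plate controls were vehicle for no effect and reference inhibitor for full effect; nearly all actives have a fitted effect of over 55% in size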
Target sequence (P08659 whole entry, looked up): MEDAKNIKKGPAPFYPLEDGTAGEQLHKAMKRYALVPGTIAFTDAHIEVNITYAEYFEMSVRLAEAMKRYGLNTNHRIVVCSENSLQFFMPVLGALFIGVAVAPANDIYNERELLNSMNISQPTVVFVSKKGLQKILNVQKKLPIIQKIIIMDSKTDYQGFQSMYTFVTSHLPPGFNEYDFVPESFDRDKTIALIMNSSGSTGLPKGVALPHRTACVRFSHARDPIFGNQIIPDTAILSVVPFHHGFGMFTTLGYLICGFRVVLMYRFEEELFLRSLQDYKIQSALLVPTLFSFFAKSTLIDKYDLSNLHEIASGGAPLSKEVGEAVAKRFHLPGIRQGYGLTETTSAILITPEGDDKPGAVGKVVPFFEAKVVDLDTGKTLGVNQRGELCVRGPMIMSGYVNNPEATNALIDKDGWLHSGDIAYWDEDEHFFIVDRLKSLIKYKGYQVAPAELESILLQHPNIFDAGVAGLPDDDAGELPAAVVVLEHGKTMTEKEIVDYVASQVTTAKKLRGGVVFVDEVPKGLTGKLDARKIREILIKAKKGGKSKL
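Purified P. pyralis luciferase (10nM final) with 10uM D-luciferin and 10uM ATP (Km levels) in 50mM Tris acetate pH 7.5, 10mM Mg acetate, 0.01% Tween-20, 0.05% BSA; qHTS 6-point titration, ~60 µM downward; luminescence read.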
ELG1 genotoxic: qHTS screen for small molecules that induce genotoxicity in human embryonic kidney (HEK293T) cells expressing luciferase-tagged ELG1; 1.3% of 330,000 active; Potency, µM (top dose mostly 46 µM), without a hit: at the highest dose activity change, positive = activation, usual class: activators; HEK293T ELG1-luciferase reporter, luminescence, 16 h; also: % of control where 0% means no effect; nearly all actives have a fitted effect of over 60% in size
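Step 1: seed 2,000 HEK293T ELG1-luciferase cells per well. Step 2: add compound or DMSO, incubate 16 hr at 37 °C. Step 3: ONE-Glo, 30 min at room temperature, read luminescence.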
SMN2 splice up: qHTS Assay for Enhancers of SMN2 Splice Variant Expression; HEK293 SMN2-luciferase splicing reporter, luminescence, 30-36 h; Potency, µM (doses to about 46.1 µM), without a hit: at the top dose activity change, positive = activation, usual class: activators; 2.8% of 210,000 active; also: % of control where 0% means no effect; nearly all actives have a fitted effect of over 55% in size
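HEK293 cells carry an SMN2 […]–luciferase reporter in which exon 7 inclusion puts luciferase in frame. Cells were plated 10-12 h before compound addition, then incubated 30-36 h at 37C. ONE-Glo luminescence was read; sodium butyrate at 4.5 mM final served as control.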
Rab9 prom act: qHTS Assay for Rab9 Promoter Activators; Huh7 Rab9 promoter-luciferase reporter, luminescence, 24 h; Potency, µM (highest dose often 9.22 µM), without a hit: at the top dose activation, negative = inhibition, actives largely listed as activators; 2.8% of 320,000 active; also: % of control where 0% means no effect; nearly all actives have a fitted effect of over 60% in size
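Luminescence from Amplite-detected luciferase (10 minutes, ambient) reports Rab9 promoter activation. Before that, stable Rab9-luciferase Huh7 cells (1500/well, reduced-serum OP-MEM I plus 10% FBS) were exposed to compound for 24 hours at 37C.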
NPC1 prom act: qHTS Assay for NPC1 Promoter Activators; Huh7 NPC1 promoter luciferase reporter, 24 h; AID 485313, 2010; Potency, µM (highest dose often 9.22 µM), inactives show at the highest dose activation, hits mostly activators; 2.4% of 320,000 active; also: % of control where 0% means no effect; nearly all actives have a fitted effect of over 60% in size
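Luminescence from an NPC1 promoter-driven luciferase reporter in stably transfected Huh7 cells was measured after 24 h compound treatment at 37 °C, followed by 10 min ambient incubation with luciferase detection reagent.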
ELG1 repair inh: qHTS screen for small molecules that inhibit ELG1-dependent DNA repair in human embryonic kidney (HEK293T) cells expressing luciferase-tagged ELG1 | HEK293T ELG1-luciferase reporter, luminescence, 16 h; DNA damage induced by 5-fluorouridine | Potency, µM (series often up to 46.1 µM), inactives show top-dose activity change, negative = inhibition, actives largely listed as inhibitors | 2.3% of 330,000 active; also: % is scaled to controls: 0 for no effect and ±100 for the full control effect; nearly all actives have a fitted effect of over 55% in size
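5-Fluorouridine DNA damage + compound/DMSO, 2,000 cells/well, 16 h, 37 °C/5% CO2. ONE-Glo, 30 min RT, luminescence. Readout = decrease in reporter signal.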
Numbers without * were called inactive; ? = inconclusive; . = no result shown. Calls follow the shape of the dose curve; as a rule, active = well fitted curve in the direction sought with a large enough effect; inconclusive = small, poorly fitted or top-dose-only effect, or another doubt; inactive = no such curve, though single readings can be large; an effect the other way counts as inactive or inconclusive. Potency is read from the fitted curve at half-maximal effect.

SMILES	FLuc counter	ELG1 genotoxic	SMN2 splice up	Rab9 prom act	NPC1 prom act	ELG1 repair inh
COc1ccc(NC(=O)c2cccc(NC(=O)c3ccccc3)c2)cc1	?	4%	.	?	?	23%
C/C(N[C@@H]1CSCC1O)=C1/C(=O)CC2[C@@H]1C2(C)C (stereo not given in full)	.	.	-2%	.	.	.
CCOc1ccccc1CN1CCc2nc(N3CCN(C)CC3)ncc2C1	-1%	.	.	.	.	.
O=C(Nc1nc2c(s1)COc1ccccc1-2)c1cccs1	13µM*	0%	-18%	10%	16%	-16%
COc1cccc2cc(C(=O)NCc3ccccn3)c(=O)oc12	11µM*	?	1%	?	?	?
O=C(Nc1nncs1)c1cc2c(s1)CCC2	6.7µM*	?	?	2.8µM*	?	?
COc1cc(C(=O)Nc2ccc(N(C)C)cc2)c([N+](=O)[O-])cc1OC	4.8µM*	?	-3%	-4%	9%	3%
c1cnc2c(OCc3cn4cccnc4n3)cccc2c1	?	?	9%	23%	18%	?
Cc1cc[n+](C(C)C(=O)c2ccc(-c3ccccc3)cc2)cc1 (stereo not given)	-1%	-7%	-81%	-19%	-16%	2.1µM*
Cc1c(CC(=O)NC(C)C)c(=O)oc2cc3c(cc12)CCC(C)(C)O3	?	14%	.	3.2µM*	?	?
Nc1nn(-c2ccccc2)c2ccc([N+](=O)[O-])cc12	17µM*	11%	.	-1%	12%	?
N#Cc1c(NC(=O)c2cccnc2)sc2c1CCC2	9.5µM*	?	3%	-5%	-16%	?
Cc1cc(C)n(-c2ccc(C(=O)Nc3cccc(S(=O)(=O)N(C)C)c3)cc2)n1	?	-7%	-66%	-19%	-14%	9.2µM*
CCN(c1ccccc1)S(=O)(=O)c1ccc(OC)c(NC(=O)Cc2ccccc2OC)c1	0%	-1%	.	-6%	-7%	-24%
CCc1ccc(CN(Cc2ccco2)C(=O)c2cc(-c3ccc(C)c(F)c3)on2)cc1	-6%	.	.	.	.	.
COc1cccc(CNn2cnnc2)c1O	1%	3%	.	-7%	0%	0%
C=C(CCC(=O)c1ccccc1)C(=O)c1ccccc1	17µM*	-16%	-20%	-8%	-4%	-30%
CCOC(=O)CNc1ccc(C(=O)OCC)cc1[N+](=O)[O-]	-13%	4%	8%	2%	-2%	5%
N/C(Cc1ccc(Cl)c(Cl)c1)=N\OC(=O)c1cccs1	-12%	0%	9%	0%	-3%	-4%
COc1ccc(C(=O)Cc2ccc(F)cc2)c(OC)c1	17µM*	?	?	?	?	?
Cn1c(COc2ccccc2Br)nc2ccccc21	6.7µM*	10µM*	.	?	2.5µM*	?
O=C(Nc1ccc(Nc2ccccc2)cc1)c1ccco1	7.6µM*	9.2µM*	13µM*	0.56µM*	?	?
O=C(c1ccc(F)cc1)c1cnc(Nc2ccccc2)s1	0.6µM*	?	.	1.3µM*	2µM*	?
O=C1N[C@@H](c2ccccc2)COC(=O)[C@@H](Cc2ccc(F)cc2)CC/C=C/C[C@@H]1CC(=O)N(CCO)Cc1ccccc1	.	-9%	.	.	.	26µM*
CCOC(=O)c1c(C)[nH]c(N=Nc2cc(C(=O)O)cc(C(=O)O)c2)c1C	17µM*	2%	.	8%	-2%	17%
SMILES	FLuc counter	ELG1 genotoxic	SMN2 splice up	Rab9 prom act	NPC1 prom act	ELG1 repair inh
COC(=O)c1ccc2nc(-c3cccc(N)c3)cn2c1	0.6µM*	?	.	1µM*	0.5µM*	?
Cc1nn(Cc2ccc(F)cc2)c2sc(C(=O)Nc3ccccc3N3CCOCC3)cc12	-1%	-11%	-12%	3%	0%	?
O=C(c1ccc(S(=O)(=O)N2CCCCC2)cc1)N1CCN(c2ccccc2F)CC1	-1%	-1%	-19%	1%	-5%	-19%
Cc1ccccc1Nc1c(-c2cccnc2)nc2ccc(Cl)cn12	4%	.	10%	.	.	.
O=C(Oc1ccc(-c2csnn2)cc1)c1cccs1	2.4µM*	-5%	.	7%	-2%	1%
CC(C)NC(=O)c1nc2ccccc2s1	?	?	.	-2%	1%	?
Cc1ccc(OCc2nc(-c3ccc(C(=O)NCCc4ccc(S(N)(=O)=O)cc4)cc3)oc2C)cc1	4%	.	-12%	.	.	.
O=C(OCc1cc(=O)n2nc(-c3cccs3)sc2n1)c1ccc(Cl)cc1	-3%	.	.	.	.	.
O=C(NCCCN1CCN(c2ccc(F)cc2)CC1)c1cnn(-c2ccc(F)cc2)c1-n1cccc1	-8%	.	.	.	.	.
COc1ccc(NC(=O)C(=O)c2cn(CC(=O)N3CCCC3)c3ccccc23)c(OC)c1	4.8µM*	?	.	?	?	?
COC(=O)Cc1[nH]n(-c2nc3ccccc3s2)c(=O)c1C(C)=Nc1ccc(Cl)cc1	12µM*	2%	.	-58%	-44%	?
NC(=O)C1CCN(C(=O)COc2ccc3c(c2)oc(=O)c2ccccc23)CC1	?	9%	.	3%	-2%	2%
COc1ccc(Cn2c(=O)c3oc4ccccc4c3n(Cc3ccccc3)c2=O)cc1	5%	.	.	.	.	.
Cc1noc(C)c1C(=O)Nc1nc2ccc(S(C)(=O)=O)cc2s1	1.1µM*	?	.	?	?	?
COc1ccc(NC(=O)c2oc3ccccc3c2CSC)cc1S(=O)(=O)N1CCOCC1	.	2%	.	.	.	4%
CC(C(=O)NC1CCCC1)N(C(=O)Cn1nnc(-c2ccc(F)cc2)n1)c1ccccc1F (stereo not given)	1%	-13%	.	0%	-1%	16µM*
Cc1cc(C(=O)NCc2ccco2)c2ccccc2n1	-1%	-3%	27%	-6%	-5%	-8%
COc1cccc2cc(C(=O)Nc3cc(C)cc(C)c3)/c(=N/NS(=O)(=O)c3ccccc3)oc12	1%	?	.	-4%	0%	0%
CC(=O)Nc1nc2ccccc2n1Cc1ccc(Cl)cc1	0%	7%	.	-1%	-8%	13µM*
CC(C)Cn1c(N)c(C(=O)CSc2ccccc2)c(=O)n(C)c1=O	-1%	-5%	-60%	-4%	9%	23µM*
Cc1cc(NC(=S)NC(=O)C2CC2)ccc1Br	24µM*	4%	.	22%	-13%	?
O=C1CCCCCN1Cc1nnc(SCc2nc3ccccc3s2)n1-c1ccccn1	7.6µM*	?	-32%	?	18%	?

Bioassay records: PubChem BioAssay, National Center for Advancing Translational Sciences (NCATS)
